Measured values as given in PubChem BioAssay (Tox21).
Results filed as inconclusive are left out. Activity calls are given as the source filed them. Unless noted, the call rests on the fitted dose curve.

Columns and labels:
[1] = Nuclear factor erythroid 2-related factor 2/antioxidant responsive element (Nrf2/ARE) small molecule agonists: qHTS cell viability counter screen in human keratinocytes (AID 1919968; active means well fitted curve in the direction sought with a large enough effect in the repeat runs; an effect the other way counts as inactive or inconclusive; further: nearly all actives have a fitted effect of over 55% in size; further: potency means the concentration at half of the fitted maximal effect)
Method in brief: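 Stably transfected HaCaT (KeratinoSens), 1,500/well. Test agents in DMSO were applied for 23 h, 37 C/5% CO2. CellTiter-Fluor was incubated 1 h before the fluorescence read.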

[2] = Nuclear factor erythroid 2-related factor 2/antioxidant responsive element (Nrf2/ARE) small molecule agonists: luciferase reporter gene qHTS assay in human keratinocytes (AID 1919969); further: nearly all actives have a fitted effect of over 35% in size; further: potency means the concentration at half of the fitted maximal effect
[3] = target: Gonadotropin-releasing hormone receptor (Homo sapiens) (UniProt P30968); experiment: Human gonadotropin-releasing hormone receptor (GnRHR) small molecule agonists, calcium flux assay in GnRHR-HEK293 cells (AID 1920063); further: nearly all actives have a fitted effect of over 35% in size; further: potency means the concentration at half of the fitted maximal effect
Chain of Gonadotropin-releasing hormone receptor (Homo sapiens) (P30968 whole entry, looked up): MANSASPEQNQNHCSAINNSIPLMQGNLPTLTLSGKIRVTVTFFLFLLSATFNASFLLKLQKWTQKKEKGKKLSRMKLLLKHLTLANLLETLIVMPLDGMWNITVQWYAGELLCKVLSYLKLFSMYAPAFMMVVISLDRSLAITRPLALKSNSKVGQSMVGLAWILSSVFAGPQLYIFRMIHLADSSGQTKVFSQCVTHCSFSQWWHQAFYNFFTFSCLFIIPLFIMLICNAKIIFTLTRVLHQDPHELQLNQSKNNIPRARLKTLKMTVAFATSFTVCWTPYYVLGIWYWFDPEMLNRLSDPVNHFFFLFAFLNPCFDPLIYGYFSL
Method in brief: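 Stable human GnRHR HEK293 line. 18 h plating, then calcium dye for 1 h at 37 C. Agonist-mode compound addition from DMSO stocks; fluorescence monitored 3 min.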

[4] = target: KiSS-1 receptor (Homo sapiens) (UniProt Q969F8); experiment: Human kisspeptin (KISS1R) small molecule agonists, calcium flux assay in KISS1R-HEK293 cells (AID 1920064; active means well fitted curve in the direction sought with a large enough effect in the repeat runs; an effect the other way counts as inactive or inconclusive; further: potency means the concentration at half of the fitted maximal effect)
Chain of KiSS-1 receptor (Homo sapiens) (Q969F8 whole entry, looked up): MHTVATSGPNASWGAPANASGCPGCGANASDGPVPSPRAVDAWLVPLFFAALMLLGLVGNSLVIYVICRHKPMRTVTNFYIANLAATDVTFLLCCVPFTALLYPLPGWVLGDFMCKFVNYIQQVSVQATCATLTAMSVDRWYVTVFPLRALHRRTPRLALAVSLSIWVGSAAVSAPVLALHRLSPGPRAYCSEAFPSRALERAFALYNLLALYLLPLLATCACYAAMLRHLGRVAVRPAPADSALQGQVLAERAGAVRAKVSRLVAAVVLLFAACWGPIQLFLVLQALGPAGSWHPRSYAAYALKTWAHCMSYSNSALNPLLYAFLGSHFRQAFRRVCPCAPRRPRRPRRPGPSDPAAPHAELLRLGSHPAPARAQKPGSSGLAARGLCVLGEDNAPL
Method in brief: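 After overnight (18 h) culture at 37 C/5% CO2, human KISS1R-HEK293 cells received calcium dye for 1 h, then test compound; emission at 540 nm (excitation 480 nm) was tracked for 3 min.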

[5] = G protein-coupled receptor (GPCR) small molecule agonists, calcium flux assay: HEK293 wild type cell line counter screen (AID 1920065); further: potency means the concentration at half of the fitted maximal effect
Method in brief: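 Following 18 h incubation at 37 C/5% CO2, plates got calcium dye for 1 h; compounds, ATP or DMSO were then pinned in and fluorescence followed kinetically (480/540 nm).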

[6] = p53 small molecule agonists, cell-based qHTS assay with human liver microsomes (AID 1963577)
Method in brief: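 Compounds act here after metabolic activation: human liver microsomes and NADPH, both at 0.5 mg/mL final, were co-added to p53RE-bla cells. Incubation ran 16 h at 37 C, followed by LiveBLAzer detection.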

[7] = p53 small molecule agonists, cell-based qHTS assay with rat liver microsomes (AID 1963578)
Method in brief: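 Read-out is beta-lactamase reporter fluorescence (LiveBLAzer, 2 h, room temperature, dark) in p53RE-bla cells treated 16 h at 37 C with compound, rat liver microsomes and NADPH, both 0.5 mg/mL final.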

[8] = p53 small molecule agonists, cell-based qHTS assay with rat liver microsomes: qHTS cell viability counter screen (AID 1963580); further: nearly all actives have a fitted effect of over 45% in size
Method in brief: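 After the beta-lactamase ratio was read, CellTiter-Glo was added to the same wells and luminescence measured at 30 min; cells had been treated 16 h at 37 C with compounds, rat liver microsomes and NADPH (0.5 mg/mL final each).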

[9] = p53 small molecule agonists, cell-based qHTS assay: qHTS cell viability counter screen (AID 1963581); further: nearly all actives have a fitted effect of over 45% in size; further: potency means the concentration at half of the fitted maximal effect
Method in brief: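 qHTS counter screen: 16 h compound exposure at 37 C of p53RE-bla HCT-116 cells (4,000 per well, seeded 5 h prior), cell viability by ATP luminescence.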

[10] = p53 small molecule agonists, cell-based qHTS assay (AID 1963582; active means well fitted activation curve with a large enough effect in the signal ratio in the repeat runs, not every such curve was filed as active; the % refers to the signal ratio)
Method in brief: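 Measured: fluorescence from cleaved LiveBLAzer substrate. System: p53RE-bla cells, 16 h compound treatment at 37 C, 2 h substrate step at room temperature.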

[11] = target: 5-hydroxytryptamine receptor 2A (Homo sapiens) (UniProt P28223); experiment: 5-hydroxytryptamine receptor 2A (HTR2A) small molecule antagonists, cell-based qHTS assay (AID 1963586); further: nearly all actives have a fitted effect of over 45% in size; further: potency means the concentration at half of the fitted maximal effect
Chain of 5-hydroxytryptamine receptor 2A (Homo sapiens) (P28223 whole entry, looked up): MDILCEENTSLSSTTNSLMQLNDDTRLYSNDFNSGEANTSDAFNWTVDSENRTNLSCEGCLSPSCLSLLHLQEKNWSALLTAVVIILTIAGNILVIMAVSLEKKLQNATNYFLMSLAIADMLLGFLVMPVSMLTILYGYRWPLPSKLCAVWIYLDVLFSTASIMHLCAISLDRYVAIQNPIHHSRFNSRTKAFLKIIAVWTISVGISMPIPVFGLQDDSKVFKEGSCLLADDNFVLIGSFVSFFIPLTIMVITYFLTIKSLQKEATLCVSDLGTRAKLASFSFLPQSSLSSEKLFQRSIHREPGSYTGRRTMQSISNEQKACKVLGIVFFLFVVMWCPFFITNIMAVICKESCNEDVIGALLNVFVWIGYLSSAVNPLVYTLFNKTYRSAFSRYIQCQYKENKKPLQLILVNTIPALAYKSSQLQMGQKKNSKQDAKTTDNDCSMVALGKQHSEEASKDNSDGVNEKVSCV
Method in brief: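 CHO cells stably expressing human HTR2A were plated for 18 h at 37 C, then loaded with calcium dye for 1 h. Compounds were preincubated 5 min at room temperature before DOI (4 nM solution) was added. Kinetic fluorescence was read for 3 min.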

[12] = target: 5-hydroxytryptamine receptor 2A (Homo sapiens) (UniProt P28223); experiment: 5-hydroxytryptamine receptor 2A (HTR2A) small molecule agonists, cell-based qHTS assay (AID 1963587); further: nearly all actives have a fitted effect of over 30% in size; further: potency means the concentration at half of the fitted maximal effect
Method in brief: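 CHO cells stably expressing human HTR2A, plated 18 h, loaded with calcium dye 1 h at 37 C. Agonist mode: compounds added and intracellular calcium fluorescence recorded kinetically for 2 min at 1 sec intervals.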

[13] = target: Muscarinic acetylcholine receptor M1 (Homo sapiens) (UniProt P11229); experiment: Cholinergic receptor muscarinic 1 (CHRM1) small molecule antagonists, cell-based qHTS assay (AID 1963588); further: nearly all actives have a fitted effect of over 40% in size; further: potency means the concentration at half of the fitted maximal effect
Chain of Muscarinic acetylcholine receptor M1 (Homo sapiens) (P11229 whole entry, looked up): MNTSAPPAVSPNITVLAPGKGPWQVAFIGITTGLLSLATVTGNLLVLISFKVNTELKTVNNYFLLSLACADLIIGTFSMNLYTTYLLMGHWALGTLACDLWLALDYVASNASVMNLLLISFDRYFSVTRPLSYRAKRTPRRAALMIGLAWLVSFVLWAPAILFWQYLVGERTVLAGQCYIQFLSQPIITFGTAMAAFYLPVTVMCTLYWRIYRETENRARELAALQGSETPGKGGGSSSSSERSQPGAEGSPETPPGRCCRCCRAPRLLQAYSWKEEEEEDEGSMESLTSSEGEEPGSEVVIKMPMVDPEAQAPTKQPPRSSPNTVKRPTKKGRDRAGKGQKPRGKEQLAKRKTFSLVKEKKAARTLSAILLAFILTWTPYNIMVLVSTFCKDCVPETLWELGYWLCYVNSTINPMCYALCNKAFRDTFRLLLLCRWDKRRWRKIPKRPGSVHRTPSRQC
Method in brief: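 Compounds were tested at 15 concentrations in three independent runs. Dye-loaded CHRM1-CHO cells were exposed 5 min at room temperature before stimulation by acetylcholine added at 50nM. Intracellular calcium was read kinetically on FDSS for 3 min.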

[14] = target: Muscarinic acetylcholine receptor M1 (Homo sapiens) (UniProt P11229); experiment: Cholinergic receptor muscarinic 1 (CHRM1) small molecule agonists, cell-based qHTS assay (AID 1963589); further: nearly all actives have a fitted effect of over 35% in size; further: potency means the concentration at half of the fitted maximal effect
Method in brief: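 Kinetic fluorescence (1 s intervals) of calcium-sensitive dye in human M1 CHO cells after compound addition; cells pre-incubated 18 h at 37 C/5% CO2 and dye-loaded 1 h.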

[15] = cAMP Responsive Elements (CRE) small molecule antagonists, cell-based qHTS assay (AID 1963591; active means well fitted inhibition curve with a large enough effect in the signal ratio in the repeat runs, not every such curve was filed as active; the % refers to the signal ratio)
Method in brief: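 Reporter line CRE-bla HEK 293T in dialyzed-FBS DMEM; cells preincubated 18 h, treated 3 h with compound plus NKH477 (0.25 uM final); LiveBLAzer FRET, 2 h RT.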

[16] = target: Beta-2 adrenergic receptor (Homo sapiens) (UniProt P07550); experiment: Adrenergic beta2 receptor (ADRB2) small molecule antagonists, cell-based qHTS assay (AID 1963592); further: nearly all actives have a fitted effect of over 50% in size; further: potency means the concentration at half of the fitted maximal effect; on activity change, negative = inhibition: series mostly up to about 92 µM
Chain of Beta-2 adrenergic receptor (Homo sapiens) (P07550 whole entry, looked up): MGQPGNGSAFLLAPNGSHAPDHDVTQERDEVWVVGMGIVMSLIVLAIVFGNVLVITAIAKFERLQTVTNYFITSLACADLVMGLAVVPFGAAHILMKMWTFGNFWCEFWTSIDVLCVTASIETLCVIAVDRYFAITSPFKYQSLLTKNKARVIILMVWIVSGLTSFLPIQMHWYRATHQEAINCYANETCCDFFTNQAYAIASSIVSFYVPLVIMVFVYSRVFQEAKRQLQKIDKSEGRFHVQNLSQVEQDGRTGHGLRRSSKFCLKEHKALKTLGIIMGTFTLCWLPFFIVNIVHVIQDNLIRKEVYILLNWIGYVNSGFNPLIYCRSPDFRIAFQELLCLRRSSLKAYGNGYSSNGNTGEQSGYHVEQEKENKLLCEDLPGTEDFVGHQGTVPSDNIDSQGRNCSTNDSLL
Method in brief: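 Assay format: CHO-ADRB2 cells, 18-20hr seeding at 37C/5% CO2, then compound plus 1nM isoproterenol agonist mix for 0.5hr RT. Homogeneous time-resolved fluorescence cAMP detection after 1hr, expressed as 665/615 nm ratio.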

[17] = target: D(2) dopamine receptor (Homo sapiens) (UniProt P14416); experiment: Dopamine D2 receptor (DRD2) small molecule agonists, cell-based qHTS assay (AID 1963594); further: nearly all actives have a fitted effect of over 35% in size
Chain of D(2) dopamine receptor (Homo sapiens) (P14416 whole entry, looked up): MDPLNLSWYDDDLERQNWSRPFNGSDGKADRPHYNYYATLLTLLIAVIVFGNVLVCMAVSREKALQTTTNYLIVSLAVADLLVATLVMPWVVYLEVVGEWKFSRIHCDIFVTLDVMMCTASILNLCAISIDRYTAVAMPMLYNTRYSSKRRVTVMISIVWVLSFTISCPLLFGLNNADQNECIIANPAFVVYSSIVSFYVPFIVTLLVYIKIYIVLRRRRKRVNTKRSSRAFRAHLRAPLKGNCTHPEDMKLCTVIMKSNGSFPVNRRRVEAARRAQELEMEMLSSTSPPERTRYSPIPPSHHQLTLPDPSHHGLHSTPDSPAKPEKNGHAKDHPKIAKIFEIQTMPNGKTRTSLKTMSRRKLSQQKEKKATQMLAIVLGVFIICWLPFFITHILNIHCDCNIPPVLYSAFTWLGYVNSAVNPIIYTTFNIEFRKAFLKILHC
Method in brief: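 HEK293 cells stably expressing human DRD2, pre-treated with PDE inhibitor Ro20-1724 (0.1 mM final) and compound 10 min at room temperature, then stimulated with NKH477 (200nM […]) for 30 min. cAMP read by HTRF (665/620 nm).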

[18] = target: D(2) dopamine receptor (Homo sapiens) (UniProt P14416); experiment: Dopamine D2 receptor (DRD2) small molecule antagonists, cell-based qHTS assay (AID 1963595; active means well fitted inhibition curve with a large enough effect in the signal ratio in the repeat runs, with a control signal flat; the % refers to the signal ratio; further: potency means the concentration at half of the fitted maximal effect)
Method in brief: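 Antagonism was scored as restored cAMP in HEK293-DRD2 cells. These cells were stimulated with 200 nM NKH477 and 12 nM quinpirole for 30 min at room temperature, in the presence of 0.1 mM Ro20-1724.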

[19] = p53 small molecule agonists, cell-based qHTS assay with human liver microsomes: qHTS cell viability counter screen (AID 1963579); further: nearly all actives have a fitted effect of over 45% in size; further: potency means the concentration at half of the fitted maximal effect
Method in brief: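 Cells carrying the p53 response-element beta-lactamase reporter are treated for 16 h at 37 C with test compounds in the presence of human liver microsomes and NADPH (both 0.5 mg/mL final); ATP-based CellTiter-Glo luminescence then reports viability.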

[20] = cAMP Responsive Elements (CRE) small molecule agonists, cell-based qHTS assay (AID 1963590)
Method in brief: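 Test agents in DMSO were incubated 3 h at 37 C/5% CO2 with CRE-bla HEK 293T cells seeded 18 h earlier; LiveBLAzer B/G FRET substrate was added and read after 2 h at room temperature.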
On the % scale 0 is the no-effect control and ±100 the full control effect.

CN1CCN(C(=O)O[C@H]2c3nccnc3C(=O)N2c2ccc(Cl)cn2)CC1
inactive: Potency [1] | Potency [2] | Potency [3] | Potency [4] | Potency [5] | Potency [6] | Potency [7] | Potency [8] | Potency [9] | Potency [10] | Potency [11] | Potency [12] | Potency [13] | Potency [14] | Potency [15] | Potency [16] | Potency [17] | Potency [18]

Cc1ccc2nc3sc(=O)sc3nc2c1
active: Potency [1] 3.66 µM | Potency [2] 1.64 µM
inactive: activity change [3] -0.0057% [at 11.8 µM, hits give high values] | activation [4] -1.66% [at 15.8 µM] | activation [5] -0.174% [at 11.8 µM] | activation [6] 12.4% [at 13.5 µM] | activation [7] 0.351% [at 13.6 µM] | activity change, negative = cytotoxicity [19] 4.93% [at 13.5 µM] | activity change, negative = cytotoxicity [8] -3.16% [at 13.5 µM] | activity, negative = inhibition [11] 8.83% [at 12.7 µM] | activation [12] -3.01% [at 15.9 µM] | activity, negative = inhibition [13] 5.56% [at 12.6 µM] | activation [14] -0.991% [at 15.8 µM] | activity change, negative = inhibition [15] 1.33% [at 18.9 µM] | activity change, negative = inhibition [16] -4.14% [at 19 µM] | activation [17] 1.16% [at 19 µM] | activity change, negative = inhibition [18] 0.198% [at 18.9 µM]

N#Cc1c(-c2ccc(Cl)cc2)[nH]c(C(F)(F)F)c1Br
inactive: Potency [3] | Potency [4] | Potency [6] | Potency [7] | Potency [19] | Potency [9] | Potency [12] | Potency [14] | Potency [17] | Potency [18]
active: Potency [1] 10.9 µM | Potency [2] 9.69 µM | Potency [5] 2.45 µM | Potency [13] 16.8 µM

O=C(CCCN1CCC2(CC1)C(=O)NCN2c1ccccc1)c1ccc(F)cc1
inactive: Potency [1] | Potency [2] | Potency [4] | Potency [5] | Potency [6] | Potency [7] | Potency [19] | Potency [8] | Potency [13] | Potency [14] | Potency [20] | Potency [15] | Potency [17]
active: Potency [3] 6.01 µM | Potency [16] 1.5 µM

Fc1ccc(C(OCCN2CCN(CCCc3ccccc3)CC2)c2ccc(F)cc2)cc1
active: Potency [1] 13.3 µM | Potency [11] 1.3 µM | Potency [16] 29.8 µM | Potency [18] 26.6 µM
inactive: Potency [2] | Potency [3] | Potency [4] | Potency [5] | Potency [6] | Potency [7] | Potency [19] | Potency [8] | Potency [12] | Potency [13] | Potency [14]

C=CC(=O)[O][Sn]([CH2]CCC)([CH2]CCC)[CH2]CCC
active: Potency [1] 0.969 µM | Potency [2] 1.37 µM | Potency [3] 5.49 µM | Potency [4] 19.5 µM | Potency [5] 38.9 µM | Potency [19] 5.13 µM | Potency [9] 1.62 µM | Potency [11] 3.75 µM | Potency [12] 12.3 µM | Potency [14] 11 µM | Potency [16] 0.969 µM | Potency [18] 2.43 µM
inactive: Potency [6] | Potency [7] | Potency [17]

CC(=O)c1ccc(-c2ccccc2)cc1
inactive: Potency [1] | Potency [2] | Potency [3] | Potency [4] | Potency [5] | Potency [6] | Potency [7] | Potency [19] | Potency [9] | Potency [10] | Potency [12] | Potency [13] | Potency [14] | Potency [20] | Potency [15] | Potency [16] | Potency [17] | Potency [18]
